The list is not random: actives were taken first. Their share in the collection is about 10%.
ALDH1A1 block: inhibitors of human aldehyde dehydrogenase 1A1 | P00352 | Purified ALDH1A1, NADH fluorescence, propionaldehyde substrate | Potency, µM (top dose mostly 75.3 µM), actives largely listed as inhibitors | 220,000 compounds, 7.3% hits | AID 1030; active = well fitted inhibition curve with a large enough effect, not every such curve was filed as active; inconclusive = small, poorly fitted or top-dose-only effect, or another doubt; inactive = no such curve, though single readings can be large or run the other way
12-hLO inh: 12-hLO (ALOX12) enzyme inhibition; P18054; purified 12-hLO, xylenol orange hydroperoxide absorbance; Potency, µM (titrated, usually from 57.1 µM), most hits filed as inhibitors; 150,000 compounds, 0.12% hits; note: nearly all actives have a fitted effect of over 55% in size
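150 nM 12hLO, 25 mM Hepes pH 7.0 + 0.01% Triton X-100; cpd preinc 15 min RT; 40 uM arachidonic acid, 30 min RT; Fe-XO 30 min; A573/A405 ratio as read-out.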
PNC assembly inh: perinucleolar compartment assembly inhibition; activity change (PNC), negative = inhibition, % at 10 µM; PC3M PTB-GFP, PNC prevalence imaging, 16 h; stronger effect = lower value; 140,000 compounds, 3.1% hits;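 active = readout at or below -70, meaning at least 70% loss of cells showing the perinucleolar compartment, a nuclear body marking cancer cells; inconclusive = readout between -30 and a set limit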
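Compounds are pinned in duplicate onto adhered PC3M cells stably expressing GFP-tagged PTB and incubated 16 h at 37 C. Cells are then fixed, nuclei stained with Hoechst, and PNC-positive cells counted.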
GLA spleen mod: inhibitors or activators of human alpha-galactosidase in spleen homogenate | P06280 | Potency, µM (top dose mostly 80 µM), usual class: inhibitors | 240,000 compounds, 0.008% hits | human spleen homogenate, 4MU-alpha-Gal fluorescence, 40 min
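Fluorogenic readout (Ex 365/Em 440 nm) of 4-methylumbelliferone released from 1 mM 4-MU-alpha-galactoside by spleen homogenate, 40 min at 37C, pH 5.0. Data normalized to no-enzyme and enzyme controls; Hill-equation AC50 from compound titrations.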
GLA inh pH 4.5: alpha-galactosidase A (human) inhibition, pH 4.5 | P06280 | activity change, negative = inhibition, % at 105 µM | purified enzyme, 4-MU-alpha-Gal fluorescence, pH 4.5 | 230,000 tested, under 10 active
Target sequence (P06280 whole entry, looked up): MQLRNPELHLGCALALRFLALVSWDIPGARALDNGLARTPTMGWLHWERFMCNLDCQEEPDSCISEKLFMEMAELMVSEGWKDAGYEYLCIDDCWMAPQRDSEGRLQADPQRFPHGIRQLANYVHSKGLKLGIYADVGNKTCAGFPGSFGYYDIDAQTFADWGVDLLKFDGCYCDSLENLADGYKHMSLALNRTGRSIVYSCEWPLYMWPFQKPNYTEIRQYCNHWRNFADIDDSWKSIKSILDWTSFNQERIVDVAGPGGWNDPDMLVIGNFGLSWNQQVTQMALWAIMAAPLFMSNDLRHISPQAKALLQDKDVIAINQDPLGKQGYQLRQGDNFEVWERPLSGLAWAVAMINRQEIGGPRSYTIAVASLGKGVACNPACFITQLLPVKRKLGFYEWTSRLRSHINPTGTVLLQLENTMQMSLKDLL
HPGD block: blocks human HPGD enzyme activity; P15428; purified HPGD, NADH fluorescence kinetic, PGE2 substrate; Potency, µM, actives largely listed as inhibitors; 150,000 compounds, 4.3% hits; active = well fitted inhibition curve with a large enough effect, not every such curve was filed as active; inconclusive = small, poorly fitted or top-dose-only effect, or another doubt; inactive = no such curve, though single readings can be large or run the other way
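NADH formation kinetics: reaction with 30 uM PGE2 and 1 mM NAD+ (final), 20 nM enzyme, Tris-HCl pH 8 with Tween 20, after 15 min compound preincubation at room temperature. Fluorescence change, last versus first of five reads.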
Of the large screens only hits and unclear results are named; the others gave an inactive call. Unless noted, calls come from the whole dose curve; as a rule, active = well fitted curve in the direction sought with a large enough effect; inconclusive = small, poorly fitted or top-dose-only effect, or another doubt; inactive = no such curve, though single readings can be large; an effect the other way counts as inactive or inconclusive.

N#CC1=C2SCN(Cc3ccccc3)CN2C(=O)CC1c1ccc2c(c1)OCO2 (stereo not drawn)	ALDH1A1 block 7.94µM, HPGD block 25.1µM
CC(C)NC(=O)CSc1nnc(-c2ccc(C(C)(C)C)cc2)n1C	PNC assembly inh -100
CCC(=O)Nc1cccc(C(=O)c2ccccc2)c1	none
COc1cc(OC)cc(C(=O)NNC(=S)Nc2ccc(S(N)(=O)=O)cc2)c1	ALDH1A1 block 11µM (no result: 12-hLO inh, PNC assembly inh, HPGD block)
Cc1cccc(-n2ncc3c(NCc4cccs4)ncnc32)c1	ALDH1A1 block inconclusive, HPGD block inconclusive
CCOC(=O)C1=NN(C(=O)c2ccc(OC)cc2)C(O)(c2ccc(Cl)cc2)C1 (stereo not drawn)	ALDH1A1 block 18µM
FC(F)(F)c1ccccc1-c1nc(NCc2cccnc2)c2ccccc2n1	none (no result: 12-hLO inh, PNC assembly inh, GLA inh pH 4.5, HPGD block)
CCCCn1c(-c2csc(C(C)C)c2)n[nH]c1=S	ALDH1A1 block 7.94µM, 12-hLO inh inconclusive, PNC assembly inh -109.0, HPGD block inconclusive
CCC(=O)OCC(=O)C1(OC(=O)CC)C(C)CC2C3CCC4=CC(=O)C=CC4(C)C3(Cl)C(O)CC21C (stereo not drawn)	none (no result: PNC assembly inh)
CCN(CC)C(=O)CSc1nc2c(sc(=S)n2Cc2ccco2)c(=O)n1-c1ccccc1	ALDH1A1 block 6.3µM
CN(C)S(=O)(=O)c1cccc(NC(=S)N2CCc3ccccc32)c1	ALDH1A1 block 18µM (no result: 12-hLO inh, PNC assembly inh, HPGD block)
COc1ccc(C2=NN(CN3C(=O)C(=O)c4ccccc43)C(c3ccc(C)cc3)C2)cc1 (stereo not drawn)	ALDH1A1 block 0.562µM
N#C/C(C(=O)NCCc1ccccc1)=C1/N=C(NC(=O)c2cccs2)c2ccccc21	none
CN1CCN(C(=S)NC(=O)c2ccc(Br)cc2)CC1	none (no result: ALDH1A1 block, 12-hLO inh, PNC assembly inh, HPGD block)
COc1ccc(S(=O)(=O)Nc2ccc(S(=O)(=O)N3CCOCC3)cc2)cc1	ALDH1A1 block 4.47µM
COc1ccc(NC(=S)NNC(=O)c2ccc(S(=O)(=O)N3CCOCC3)cc2)cc1	ALDH1A1 block inconclusive (no result: 12-hLO inh, PNC assembly inh, HPGD block)
O=C(O)CCC(=O)N1CCc2cc(S(=O)(=O)Nc3ccc4c(c3)OCCO4)ccc21	HPGD block 25.1µM
Cc1ccc(S(=O)(=O)N(C)CC(=O)OCc2nnc(-c3ccccc3)o2)cc1	ALDH1A1 block inconclusive, HPGD block 25µM
CC(C)Oc1ccc(/C=N/NC(N)=S)cc1	none
CC(NC(=O)C1CCCN(S(=O)(=O)c2cnc[nH]2)C1)c1ccccc1 (stereo not drawn)	12-hLO inh inconclusive, PNC assembly inh -81
CCCCOC(=O)c1ccc(NC(=O)CSCc2n[nH]c(=O)[nH]2)cc1	ALDH1A1 block 13µM
COc1cc(N=C2C(=O)N3c4c(cccc42)C(C)=CC3(C)C)cc(OC)c1	ALDH1A1 block 0.79µM
CCCCCCCCCCCCC/C=C/[C@@H](O)[C@H](CO)NC(=O)CCCCCCC	none (no result: PNC assembly inh)
CC(C)CCn1c(SCC(=O)c2ccccc2)nc2c1c(=O)[nH]c(=O)n2C	ALDH1A1 block 18µM
O=C(Nc1nc2c(s1)CCCC2)c1cc(-c2ccc3c(c2)OCO3)nc2ccccc12	PNC assembly inh inconclusive, HPGD block inconclusive
Cn1cc(C(=O)c2ccccc2)cc1-c1nc2ccccc2n1C	HPGD block inconclusive
CC(C)CN(/C=N/c1sc2c(c1C#N)CCCCC2)CC(C)C	ALDH1A1 block inconclusive
COCCN1C(=O)C(O)=C(C(C)=O)C1c1ccc(F)cc1 (stereo not drawn)	ALDH1A1 block 14.1µM, HPGD block inconclusive
CCOc1ccc(/C=C/C(=O)CCC(=O)O)cc1	ALDH1A1 block inconclusive (no result: 12-hLO inh, PNC assembly inh, HPGD block)
Cc1ccc(NNC(=S)Nc2ccc(C(C)C)cc2)c(C)c1	ALDH1A1 block 22µM, 12-hLO inh inconclusive, HPGD block inconclusive
CC(C)C(=O)N1CCN(c2ccccc2NC(=S)NC(=O)c2cccs2)CC1	ALDH1A1 block inconclusive (no result: 12-hLO inh, PNC assembly inh, HPGD block)
COC(=O)c1ccc(NC(=O)CSCC(=O)OCC(=O)c2ccc(Br)cc2)cc1	ALDH1A1 block 22µM
COc1ccccc1OCCNC1CCCC1	ALDH1A1 block inconclusive, PNC assembly inh -97.7
O=C(O)c1ccc(N/N=C/C2=C(N3CCOCC3)C(=C\c3ccccc3)/CC2)cc1	none (no result: ALDH1A1 block, 12-hLO inh, PNC assembly inh, HPGD block)
O=c1oc2ccccc2c(Nc2ccc3ccccc3c2)c1[N+](=O)[O-]	ALDH1A1 block 2.24µM, PNC assembly inh inconclusive
C=CCOc1ccc(CN(C)CC(=O)N(CC(C)C)c2c(N)n(CC(C)C)c(=O)[nH]c2=O)cc1	PNC assembly inh -101
O=C(Nc1ccccc1)Nc1nnc(CSCc2ccccc2Cl)s1	PNC assembly inh -88.0
O=c1oc2ccccc2nc1/C=C(O)/C=C/c1ccc(F)cc1	12-hLO inh inconclusive, HPGD block inconclusive
COc1cccc2cc(C(=O)C3=C(O)C(=O)N(CCN4CCOCC4)C3c3ccc(Cl)cc3)oc12 (stereo not drawn)	none (no result: ALDH1A1 block, 12-hLO inh, PNC assembly inh, HPGD block)
O=S(=O)(Nc1ccc2c(c1)OCCO2)c1cccc2nsnc12	ALDH1A1 block 25µM
O=[N+]([O-])c1ccc(/C=N/NS(=O)(=O)c2ccc(Cl)cc2)o1	ALDH1A1 block 7.94µM, HPGD block 28.2µM
CCC(=O)Nc1ncnc2ncn(C(=O)CC)c12	none (no result: PNC assembly inh, GLA spleen mod, GLA inh pH 4.5)

Screening data (PubChem)
